Calb FLC: C. albicans growth modulation with fluconazole | C. albicans CaCi-2 (fluconazole-resistant clinical isolate) + fluconazole, Alamar Blue growth, 48 h | growth inhibition, % (no concentration beside the values) | 300,000 compounds, 0.57% hits;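 active means growth inhibition above about 58% in most replicates, limit read from the data, passing the limit was not always enough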;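 further: all wells also contain fluconazole at 8 µg/ml as a sub-toxic cotreatment; 0% = median of DMSO wells and 100% = median of geldanamycin control wells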
MPTP inh: blocks calcium-induced mitochondrial swelling; inhibition, % at 10 µM; isolated mouse mitochondria, Ca2+ swelling absorbance, 30 min; 360,000 compounds, 1.4% hits;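 active means inhibition of 50% or more, scaled per plate between neutral and stimulator controls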;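 further: 0% = DMSO wells given calcium and 100% = 1 mM EGTA wells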
CSC inhib: cancer stem cell inhibition; cancer stem cell-like cells viability, luminescence; AID 2717; inhibition, % at 7.5 µM; 300,000 compounds, 1.1% hits; in the data active means inhibition above about 75%; tested in HMLE shEcad cells
SKKanGAS inh: SKKanGAS growth inhibition; 300,000 compounds, 1.3% hits; inhibition, % at 7.5 µM; S. pyogenes SKKanGAS, kanamycin growth, BacTiter-Glo, 6 h;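 active means mean replicate score, as percent of positive control median, at least 50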;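 further: strain carries kanamycin resistance gene driven by streptokinase promoter and grows in 40 µg/ml kanamycin; loss of luminescence reflects streptokinase promoter inhibition or plain growth inhibition; 0% = median of DMSO wells and 100% = positive control at its reference dose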
Beta apoptosis: beta cell apoptosis inhibition. INS-1E cytokine-induced death, ATP luminescence, 48 h; percent of positive-control rescue, neutral wells zero. protection from apoptosis, % (test concentration not listed). 300,000 compounds, 0.8% hits. AID 435005;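 active means Every replicate reaches about 75%, or at least half do and their mean reaches it too, limit read from the data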;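 further: 0% = cytokine-treated negative control wells and 100% = positive control rescue; higher means more ATP so stronger rescue from cytokine killing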
Mdm2 MdmX PPI: human Mdm2/MdmX binding inhibition | SaOS-2 split-luciferase Mdm2/MdmX complementation, luminescence | inhibition, % at 8 µM | 330,000 compounds, 3% hits;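 active means inhibition of at least 50% at 8 µM in the primary screen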
Target sequence (O15151 whole entry, looked up): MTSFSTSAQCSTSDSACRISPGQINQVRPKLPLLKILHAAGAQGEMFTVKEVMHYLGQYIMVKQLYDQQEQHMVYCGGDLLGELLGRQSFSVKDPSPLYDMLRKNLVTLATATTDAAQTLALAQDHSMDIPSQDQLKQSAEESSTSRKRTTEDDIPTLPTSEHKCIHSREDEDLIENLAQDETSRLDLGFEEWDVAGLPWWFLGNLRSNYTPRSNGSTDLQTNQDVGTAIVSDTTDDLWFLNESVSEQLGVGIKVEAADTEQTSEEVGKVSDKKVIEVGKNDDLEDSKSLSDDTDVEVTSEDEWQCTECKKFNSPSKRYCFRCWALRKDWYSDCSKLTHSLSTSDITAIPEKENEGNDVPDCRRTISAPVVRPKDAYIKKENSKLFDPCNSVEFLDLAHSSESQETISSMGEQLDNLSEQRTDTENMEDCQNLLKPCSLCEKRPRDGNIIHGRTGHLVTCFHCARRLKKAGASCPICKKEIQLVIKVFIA
Target sequence (Q00987 whole entry, looked up): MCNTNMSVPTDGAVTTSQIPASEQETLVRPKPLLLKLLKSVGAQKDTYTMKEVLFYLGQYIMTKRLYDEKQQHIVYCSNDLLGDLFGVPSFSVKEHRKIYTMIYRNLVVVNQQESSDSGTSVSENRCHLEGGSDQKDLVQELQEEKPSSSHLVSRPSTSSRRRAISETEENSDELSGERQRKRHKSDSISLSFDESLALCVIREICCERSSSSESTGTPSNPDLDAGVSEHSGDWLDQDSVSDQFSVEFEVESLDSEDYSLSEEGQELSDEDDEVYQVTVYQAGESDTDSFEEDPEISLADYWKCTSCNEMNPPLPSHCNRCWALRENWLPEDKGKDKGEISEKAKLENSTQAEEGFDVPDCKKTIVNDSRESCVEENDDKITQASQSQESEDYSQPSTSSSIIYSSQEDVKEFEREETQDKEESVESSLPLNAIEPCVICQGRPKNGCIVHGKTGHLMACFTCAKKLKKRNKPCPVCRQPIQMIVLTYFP
MPTP counter: Rhodamine 123 counter-screen of mitochondrial pore hits; shares compounds with MPTP inh; isolated mitochondria, membrane potential, Rhodamine 123 fluorescence; inhibition, % at 10 µM; 5,000 compounds, 78% hits; AID 624504; in the data active means inhibition above about 22%;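 further: 0% = DMSO vehicle and 100% = positive control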
MPTP abs DR: dose response confirmation of mitochondrial permeability transition pore inhibitors | IC50, µM | 780 compounds, 58% hits | shares compounds with MPTP inh | isolated mitochondria swelling, absorbance; in the data active means IC50 below about 20 µM
MPTP counter DR: counter-screen for mitochondrial permeability transition pore inhibitors, dose response; shares compounds with MPTP inh; isolated mitochondria counterscreen, fluorescence read-out; IC50, µM; 780 compounds, 49% hits; in the data active means IC50 below about 80 µM
* marks the source's active call; other numbers are inactive results; i = inactive; u = inconclusive; x = no result shown. Hits are enriched below; roughly 5.4% of the tested compounds scored in any of these assays.

SMILES	Calb FLC	MPTP inh	CSC inhib	SKKanGAS inh	Beta apoptosis	Mdm2 MdmX PPI	MPTP counter	others
Fc1ccc(NC(=S)NCCc2ccccc2)c(F)c1F	-10	77*	14	13	-1	4	92*
O=C(Nc1ccncc1)Nc1cccc(Cl)c1	1	57*	-9	-2	4	16	95*
CC(Nc1nc(-c2ccc(F)cc2)cs1)c1nc2cc(Cl)c(Cl)cc2n1CCOCCO (configuration not stated)	-5	0	-2	36	7	30	x
COc1ccc(CCNc2ccc(C(=O)O)cc2[N+](=O)[O-])cc1OC	-2	1	-10	15	2	-10	x
C=CCN1C(=NC(=O)CCC(=O)O)SC2CS(=O)(=O)CC21 (configuration not stated)	1	-4	2	-11	-1	-9	x
CSc1ccccc1NC(=O)Nc1ccc(F)c(Cl)c1	0	93*	15	0	10	-6	75*
NN/C(=C\[N+](=O)[O-])Nc1ccc(Cl)cc1	-22	55*	54	37	3	0	87*
COc1cc(C(O)c2nc(-c3ccc(N(C)C)cc3)cs2)ccc1F (configuration not stated)	x	64*	x	x	x	x	66*
O=C(Nc1ccc([N+](=O)[O-])cc1)Nc1ccc2[nH]c(=O)[nH]c2c1	-3	82*	5	2	4	-1	71*
COc1cc(C(O)c2nc(-c3cc(F)cc(F)c3)cs2)ccc1F (configuration not stated)	x	4	x	x	x	x	x
CCOC(=O)c1c(C)[nH]c(C(=O)N/N=C\c2ccccc2Cl)c1C	-5	92*	53	10	4	49	88*
Cc1ccc(S(=O)(=O)/N=C(/Nc2ccc([N+](=O)[O-])cc2[N+](=O)[O-])c2ccccc2)cc1	x	86*	40	x	9	8	92*
O=C(NCc1ccc2c(c1)OCO2)c1cc(-c2cc(Cl)ccc2O)n[nH]1	-1	64*	-8	-6	4	26	62*
Cc1ccccc1C(=O)Nc1ccc(O)c2c(=O)cc(-c3ccccc3Cl)oc12	-10	-3	6	18	1	5	x
Cc1c(Cc2ccccc2)c(=O)oc2c(C)c(OCC(=O)Nc3ccc(C#N)cc3)ccc12	-4	-6	20	6	-3	5	x
N#C/C(=N\Nc1ccc(S(=O)(=O)N2CCCCCC2)cc1)C(N)=S	-1	96*	36	114*	x	38	91*
CCCc1cc(=O)[nH]c(SCc2cc(Cl)ccc2OC(F)F)n1	11	71*	20	1	2	14	55*
CCOc1ccc(C(C)=O)cc1CSC(=N)N	u	0	0	8	x	-1	x
CCOC(=O)c1cc(-c2ccccc2)sc1NC(=O)CC	-3	0	7	-2	-4	12	x
COc1ccccc1C1C(C(C)=O)=C(O)C(=O)N1CCc1ccccc1 (configuration not stated)	12	1	-13	-3	-3	-7	x
O=C(CCc1ccccc1)NC(NC(=S)Nc1ccc(Cl)cc1)C(Cl)(Cl)Cl (configuration not stated)	11	94*	x	22	23	43	82*
COc1ccc(NCC(=O)Nc2ccc(C#N)cc2)cc1Cl	-6	76*	-11	6	8	-15	84*
CCCN1C(=O)c2ccccc2NC1c1ccc(Cl)c(Cl)c1 (configuration not stated)	-21	2	-7	2	2	-11	x
CCOC(=O)C1=NNC(C(=O)c2ccc(C)cc2)C1c1ccc(C)cc1 (configuration not stated)	0	2	7	-7	-4	12	x
O=C1C=C(c2ccc(-c3ccccc3)cc2)C[C@@H](c2ccc(Cl)cc2)C1	x	2	2	x	-8	0	x
SMILES	Calb FLC	MPTP inh	CSC inhib	SKKanGAS inh	Beta apoptosis	Mdm2 MdmX PPI	MPTP counter	others
CC1CCCN(S(=O)(=O)c2ccc(C(=O)Nc3ccccc3-c3nc4ccccc4[nH]3)cc2)C1 (configuration not stated)	0	90*	19	11	15	39	3	MPTP abs DR=7.2*;MPTP counter DR=4.2*
Cc1cc(NC(=O)Nc2ccc(Cl)c(Cl)c2)no1	-26	82*	24	-3	-1	0	94*
S=C(NCCc1ccccc1)Nc1cnc2ccccc2c1	3	77*	13	-3	1	-27	78*
CCCCN(C(=O)Nc1ccc(Cl)cc1)C1CCN(C(C)=O)CC1	-4	0	-1	-5	-4	-8	x
COc1ccc(S(N)(=O)=O)cc1C(=O)NCC(C)(C)N1CCCCC1	9	0	6	-5	12	-13	x
COc1cc(NC(=O)Cn2nc(C(F)(F)F)c(Br)c2C)cc([N+](=O)[O-])c1	-17	85*	30	10	11	49	82*
O=C1NC(=S)SC1=Cc1ccc(F)cc1	x	82*	x	x	x	x	85*
COc1ccc(OCc2cccc(C(=O)NN)c2)cc1	11	-2	3	0	-6	-14	x
CC(=O)Nc1cccc(-c2cn3ccccc3n2)c1	24	0	x	-3	0	-13	x
O=[N+]([O-])c1cccc(-c2nc3ccc([N+](=O)[O-])cc3[nH]2)c1	51	93*	28	-15	39	17	83*
CC(=O)Nc1ccc(NC(=S)Nc2ccc(Br)cc2)cc1	-13	98*	14	-19	1	14	88*
Cc1cc(C(=O)COC(=O)c2ccc(N)c([N+](=O)[O-])c2)c(C)n1-c1ccc2c(c1)OCO2	-10	14	9	28	21	13	x
COC(=O)c1ccc(C(NC(=O)OCc2ccccc2)/C(F)=C/[C@@H](C)C(=O)NCc2ccc(-c3ccccc3)cc2)cc1 (some centres not stated)	x	x	8	x	-2	38	x
CCOC(=O)c1c(C)[nH]c(C(=O)OCC(=O)NCc2ccc(OC)c(OC)c2)c1C	x	1	8	x	3	3	x
CN(C)CC(O)c1ccc(C=Cc2ccc(Cl)cc2)cc1 (configuration not stated)	x	97*	x	x	x	x	-11	MPTP abs DR=17*;MPTP counter DR=>80
COc1ccc(/C=C(\NC(=O)c2ccco2)C(=O)Nc2ccc(C(C)=O)cc2)cc1	-5	-1	3	x	6	-16	x
COC(=O)c1ccc2nc(Nc3nc4ccc(F)cc4s3)sc2c1	1	89*	53	19	-4	x	72*

Screening data (PubChem BioAssay)
